This is part of a sample that, as a whole, favours compounds with a hit. Of some 83,000 tested, about 20% had one in any assay.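 How to read the values: 0–100, growth inhibition (40 = 60% inhibited); 0, no net growth; -100 to 0, cell death (-40 = 40% of starting cells died; -100 = all dead).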 Calls of active or inactive are those of the source. How the source made its calls: active means growth percent below 10; inactive means the rest.
How the values were obtained:
Test in all cases: NCI-60 one-dose screen, 48 h (100 = growth as untreated, 0 = no growth, -100 = all killed)
Conditions in all cases: 10 µM unless noted
HCT-15 colon = system: HCT-15 colon
HT29 colon = system: HT29 colon
SNB-75 CNS = system: SNB-75 CNS
SNB-19 CNS = system: SNB-19 CNS
U251 CNS = system: U251 CNS
PC-3 prostate = system: PC-3 prostate
SK-MEL-5 melanoma = system: SK-MEL-5 melanoma
UACC-62 melanoma = system: UACC-62 melanoma
LOX IMVI melanoma = system: LOX IMVI melanoma
SK-MEL-28 melanoma = system: SK-MEL-28 melanoma

Measured: growth

CCN1C(=O)N(CC)C2SC(N/N=C/c3ccccc3)=NC21 (stereo not given)
inactive: HCT-15 colon 16.9% | SNB-75 CNS 37.4% | SNB-19 CNS 27.3% | U251 CNS 17.1% | PC-3 prostate 28% | SK-MEL-5 melanoma 12.1% | UACC-62 melanoma 37% | LOX IMVI melanoma 17.3% | SK-MEL-28 melanoma 58.1%
active: HT29 colon -0.975%

NS(=O)(=O)Oc1ccc2nc(Nc3ccc(F)c(F)c3)ccc2c1
inactive: HCT-15 colon 69.6% | HT29 colon 97.3% | SNB-75 CNS 81.3% | SNB-19 CNS 102% | U251 CNS 91.9% | PC-3 prostate 90.6% | SK-MEL-5 melanoma 98.7% | UACC-62 melanoma 85.5% | LOX IMVI melanoma 85.3% | SK-MEL-28 melanoma 98.5%

CCOC(=O)c1c(Nc2ccccc2)nn2c(-c3ccc(OC)c(OC)c3)ccnc12
inactive: HCT-15 colon 18.4% | HT29 colon 62.3% | SNB-75 CNS 68.7% | SNB-19 CNS 80.1% | U251 CNS 60.6% | PC-3 prostate 39.1% | SK-MEL-5 melanoma 32.4% | UACC-62 melanoma 77.1% | LOX IMVI melanoma 37.6% | SK-MEL-28 melanoma 65.8%

COc1cccc(/C=C/C(=O)c2ccc(NC(=O)COc3cccc4cccnc34)cc2)c1
inactive: HCT-15 colon 94.8% | HT29 colon 98.2% | SNB-75 CNS 97.4% | SNB-19 CNS 95.9% | U251 CNS 97.2% | PC-3 prostate 93.3% | SK-MEL-5 melanoma 94.9% | UACC-62 melanoma 94.5% | LOX IMVI melanoma 78% | SK-MEL-28 melanoma 104%

CC(C)(C)CC(C)(C)n1nnnc1C(Nc1ccccc1)c1cc2cccc3ccc4cccc1c4c32 (stereo not given)
inactive: HCT-15 colon 78.5% | HT29 colon 70.7% | SNB-75 CNS 99.9% | SNB-19 CNS 95.1% | U251 CNS 88.7% | PC-3 prostate 50.4% | SK-MEL-5 melanoma 89.6% | UACC-62 melanoma 67.4% | LOX IMVI melanoma 85.1% | SK-MEL-28 melanoma 90%

COc1cc(NC2=C(Cl)C(=O)c3nc(C)ccc3C2=O)cc(OC)c1
active: HCT-15 colon -66.2% | SNB-75 CNS -4.09% | SK-MEL-5 melanoma -74.9% | UACC-62 melanoma -43.6% | LOX IMVI melanoma -82.6% | SK-MEL-28 melanoma -73.1%
inactive: HT29 colon 24.9% | SNB-19 CNS 30.4% | U251 CNS 36.8% | PC-3 prostate 28%

O=C(Cn1cc(CN2C(=O)c3ccc([N+](=O)[O-])cc3C2=O)nn1)Nc1ccccc1Br
inactive: HCT-15 colon 102% | HT29 colon 112% | SNB-75 CNS 87.5% | SNB-19 CNS 102% | U251 CNS 109% | PC-3 prostate 102% | SK-MEL-5 melanoma 104% | UACC-62 melanoma 90.7% | LOX IMVI melanoma 116% | SK-MEL-28 melanoma 108%

COc1cc2c3c(n(CCCN4CCCCC4)c(=O)c2cc1OC)-c1cc2c(cc1C3=O)OCO2
inactive: SK-MEL-5 melanoma 60.8% | UACC-62 melanoma 59.2%
active: HCT-15 colon -84.2% | HT29 colon -96.9% | SNB-75 CNS -85.3% | SNB-19 CNS -72.3% | U251 CNS -92.5% | PC-3 prostate -87% | LOX IMVI melanoma -74% | SK-MEL-28 melanoma -79.4%

O=S(=O)(Nc1cc(Cl)cc(Cl)c1)c1ccc(-c2cnc(C3CC3)o2)cc1
active: SNB-75 CNS -1.98%
inactive: HCT-15 colon 30.9% | HT29 colon 12.1% | SNB-19 CNS 42.9% | U251 CNS 37.4% | PC-3 prostate 27% | SK-MEL-5 melanoma 36.9% | UACC-62 melanoma 39.1% | LOX IMVI melanoma 44.8% | SK-MEL-28 melanoma 69.9%

CC[C@@](C)(NC(=O)C(C)(C)NC(=O)[C@@H](NC(=O)[C@@H]1CCCN1C(=O)C(C)(C)NC(=O)[C@H](CC(C)C)NC(=O)CNC(=O)C(C)(C)NC(=O)[C@@H](NC(=O)C(C)(C)NC(=O)[C@H](CCC(N)=O)NC(=O)[C@H](C)NC(=O)C(C)(C)NC(=O)[C@H](C)NC(=O)C(C)(C)NC(=O)[C@H](C)NC(=O)C(C)(C)NC(C)=O)C(C)C)C(C)C)C(=O)N[C@@H](CCC(N)=O)C(=O)N[C@@H](CCC(N)=O)C(=O)N[C@H](CO)CC1CCCCC1
inactive: HCT-15 colon 101% [5 µM] | HT29 colon 23% [5 µM] | SNB-75 CNS 13.4% [5 µM] | SNB-19 CNS 24.3% [5 µM] | U251 CNS 29.2% [5 µM] | PC-3 prostate 15.5% [5 µM] | UACC-62 melanoma 31.1% [5 µM] | SK-MEL-28 melanoma 26.9% [5 µM]
active: SK-MEL-5 melanoma -43.5% [5 µM] | LOX IMVI melanoma 0.772% [5 µM]

COc1ccc(N2C(=O)c3cc(OC)c(OC)cc3NC2SCc2ccccc2)cc1 (stereo not given)
inactive: HCT-15 colon 96.1% | HT29 colon 116% | SNB-75 CNS 112% | SNB-19 CNS 109% | U251 CNS 108% | PC-3 prostate 102% | SK-MEL-5 melanoma 97% | UACC-62 melanoma 93.8% | LOX IMVI melanoma 94.8% | SK-MEL-28 melanoma 96.9%

COc1ccc(-c2cc(-c3cccc4ccccc34)n3c(n2)nc2ccccc23)cc1OC
inactive: HCT-15 colon 27.4% | HT29 colon 21.5% | SNB-75 CNS 40.7% | SNB-19 CNS 16.7% | U251 CNS 20.4% | PC-3 prostate 30.8% | SK-MEL-5 melanoma 17.9% | UACC-62 melanoma 20% | LOX IMVI melanoma 30.9% | SK-MEL-28 melanoma 51.5%

COc1ccc(Cn2cc3c(c2-c2cc(OC)c(OC)c(OC)c2)CCCc2cnoc2-3)cc1
inactive: HCT-15 colon 20.1% | HT29 colon 14.7% | SNB-19 CNS 23.1% | U251 CNS 28.6% | PC-3 prostate 44.4% | SK-MEL-5 melanoma 21.6% | UACC-62 melanoma 33.9% | LOX IMVI melanoma 35.8% | SK-MEL-28 melanoma 64.4%
active: SNB-75 CNS -17.6%

Cc1ccccc1NC1CC(=O)N(c2ccc(Cl)cc2Cl)C1=O (stereo not given)
inactive: HCT-15 colon 101% | HT29 colon 104% | SNB-75 CNS 90.9% | SNB-19 CNS 95.6% | U251 CNS 99.5% | PC-3 prostate 97.2% | SK-MEL-5 melanoma 94.4% | UACC-62 melanoma 99.8% | LOX IMVI melanoma 94.4% | SK-MEL-28 melanoma 105%

COc1ccc(/C=C/C(=O)c2nnn(-c3ccc(Br)cc3)c2C)cc1OC
inactive: HCT-15 colon 60.7% | HT29 colon 62.2% | SNB-75 CNS 81.6% | SNB-19 CNS 78.9% | U251 CNS 86.8% | PC-3 prostate 75.3% | SK-MEL-5 melanoma 63.9% | UACC-62 melanoma 62% | LOX IMVI melanoma 43.5% | SK-MEL-28 melanoma 96.5%

Reference: PubChem BioAssay (NCI)
